The whole screen tested about 290,000 compounds, of which about 3,000 (1%) were called active. What follows is part of a selection rich in actives, with near analogues and random picks from the rest. Unmarked numbers belong to inactive results. Cut-off read from the data, not from the text of the source: active = inhibition mostly above about 36% (no sharp cut-off); inactive = mostly below about 34%.
Experiment: inhibition of NOD1-driven NF-kB reporter – cell-based, luminescence, uHTS, primary screen (AID 1578);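 note: HEK-293T reporter cells stimulated with the NOD1 agonist gamma-tri-DAP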
Settings: NOD1-driven NF-kB luciferase reporter cells, at 4 µM, stronger effect = higher value
CC(C)(C)S(=O)(=O)/C(C#N)=N/Nc1ccc(C#N)cc1 gave an inhibition of -38.5%. For COc1ccc(N2CC(C(=O)Nc3ccccc3C(=O)NC3CC3)CC2=O)cc1 (stereo unspecified), the inhibition was -5.8%. Molecule COc1ccc(C(=O)NCCN2C(=O)S/C(=C\c3cccnc3)C2=O)cc1[N+](=O)[O-] has an inhibition of 1.6%. In the case of O=C(O)Cc1sc(-c2ccccc2Cl)nc1-c1ccccc1, the inhibition was 44% (active). Molecule CCN(CC)NC(=O)Nc1ccccc1 has an inhibition of 1.7%. With Cc1nc2sc3c(NCc4ccco4)ncnc3c2c2c1COC(C)(C)C2 the inhibition was 20.3%. CCCCCNC(=O)C(=O)C1C(=O)Nc2ccccc21 (stereo unspecified) gave an inhibition of 0.6%. With Cc1nc(N2CCN(c3ccccc3)CC2)[nH]c(=O)c1Cc1ccccc1 the inhibition was 8.4%. For CCC1=Nc2cc(C(=O)NCC3CCCO3)ccc2Sc2ccc(Cl)cc21 (stereo unspecified), the inhibition was 1%. O=C1Nc2cc(Cl)c(Cl)cc2N(O)N1c1ccc(Cl)cc1 gave an inhibition of 11.5%. Molecule C=CCc1cc(Cl)ccc1OCCNCCCOC has an inhibition of -15.8%. With O=C(/C=C/c1ccccc1Cl)NCCc1ccc(F)cc1 the inhibition was -61.3%. Molecule O=C(O)Cc1cc(I)c(Oc2ccc(O)c(I)c2)c(I)c1 has an inhibition of -16.4%. Work on COc1ccc(-n2nc(C(=O)NCC(=O)N3CCCC(C)C3)c3ccccc3c2=O)cc1Cl (stereo unspecified) yielded an inhibition of -22.7%. Molecule Cc1sc2nc(CSCC(=O)N(CCC#N)c3ccccc3)[nH]c(=O)c2c1C has an inhibition of -2.8%. For N#CC1=C(N)Oc2ccc3ccc(O)cc3c2C1c1cccnc1 (stereo unspecified), the inhibition was -18.7%. For CC1C/C(=N\NC(N)=S)c2cc(Cl)ccc2S1 (stereo unspecified), the inhibition was 3.3%. Molecule O=C(Nc1nncs1)C1COc2ccccc2O1 (stereo unspecified) has an inhibition of -18.9%. Molecule CC1CCCC(NC(=O)COC(=O)Cc2cn3ccsc3n2)C1C (stereo unspecified) has an inhibition of 6.7%. In the case of O=C(c1ccc(N2CCN(S(=O)(=O)c3ccccc3)CC2)c([N+](=O)[O-])c1)N1CCOCC1, the inhibition was -3.7%. CCc1cc(-c2nc(N)ncc2-c2ccc(Br)cc2)c(O)cc1OC gave an inhibition of -5.1%. Molecule COC(=O)c1oc2ccccc2c1-n1cccc1 has an inhibition of -6%. Molecule CN(C)C(=O)c1ccc(NS(=O)(=O)c2ccc3c(c2)OCCO3)cc1 has an inhibition of -34.8%. Work on Cc1cccc(N(Cc2ccccc2)C(=O)CCl)c1 yielded an inhibition of -31.5%. CN(C)/C(=N\S(=O)(=O)c1ccccc1)c1ccccc1 gave an inhibition of -32.6%. With COc1c(Cl)cc(Cl)cc1C(=O)Nc1ccc(NC(C)=O)cc1 the inhibition was -17.9%. For CCN(CC)C(=O)c1sc(NC(=S)N2CCN(C(=O)C3CCCO3)CC2)c(C(=O)OC)c1C (stereo unspecified), the inhibition was 2.3%. In the case of Cc1ccc(C)c(S(=O)(=O)N=Nc2c(O)[nH]c3ccccc23)c1, the inhibition was -24.6%. In the case of O=C(CCl)NC1CCCc2ccccc21 (stereo unspecified), the inhibition was 59% (active). In the case of CC1=Nc2ccccc2/C1=C\c1sc(Nc2ccc(C)cc2)nc1O, the inhibition was 1.1%. In the case of COc1ccc2c(c1)C(C)=CC(C)(C)N2S(=O)(=O)c1ccc(NC(C)=O)cc1, the inhibition was 31.4%. For O=C(O)c1ccc2c(=O)n3c(nc2c1)/C(=C/c1ccc(F)cc1)CC3, the inhibition was 33.3% (active). Work on CNC(=O)c1c(NC(=O)c2cccc(N3C(=O)CCC3=O)c2)sc2c1CCC2 yielded an inhibition of 5.2%. For O=c1o[nH]c(-c2ccccc2)c1N=Nc1c(F)cccc1Cl, the inhibition was 37% (active). CCCCc1nc(NCCO)c(C#N)c2c1CCCC2 showed an inhibition of -8.5%. COc1ccc(OCCn2c(NC(=O)c3ccco3)nc3ccccc32)cc1 gave an inhibition of 9.1%. Work on Clc1ccc(CSc2nnc(-c3ccc4c(c3)OCO4)o2)cc1 yielded an inhibition of -7.9%. For COc1ccc(-c2cc(NCCc3ccncc3)n3ncnc3n2)cc1, the inhibition was 2.6%. Cc1ccccc1S(=O)(=O)Cc1ccc(C(=O)NCc2ccco2)o1 gave an inhibition of -5.4%. In the case of O=C(Nc1ccc(Cl)c(Cl)c1)Nc1nnc(CSc2ccccc2)s1, the inhibition was 74.5% (active). For Cc1ccc(C(=O)c2ccc(O)cc2)cc1C, the inhibition was -29.5%. With CCOC(=O)N1CCN(C(=O)CSCC(=O)Nc2nc(-c3ccc(-c4ccccc4)cc3)cs2)CC1 the inhibition was 58.2% (active). Work on COc1ccccc1N1CCN(C(=O)CN2C(=O)C3CCCCC3C2=O)CC1 (stereo unspecified) yielded an inhibition of -30.6%. COc1ccc(NC(=S)N2CCC(NC(=O)c3ccc(F)cc3)CC2)cc1 showed an inhibition of -29%. Work on CC1(C)CC(N2CCN(c3ccccc3)CC2)=CC(=[N+]2CCCC2)C1 yielded an inhibition of 55%. With O=C(N/N=C/c1ccc(O)cc1O)c1ccc(NC(=O)C2CCCCC2)cc1 the inhibition was -73.3%. With O=C(N/N=C/c1ccc(O)cc1)c1ccc(NC(=O)c2ccccc2Br)cc1 the inhibition was -3.3%. With Cc1nnsc1NC(=O)OCc1ccc(C(C)(C)C)cc1 the inhibition was 58.9%. Cc1cccc(C)c1Nc1nnc(SCc2nc3ccccc3s2)s1 gave an inhibition of -39.5%. For COc1ccc(C(=O)N/C(=C\c2cccs2)C(=O)N2CCN(C)CC2)cc1OC, the inhibition was -14.2%. Molecule Clc1ccc(CNCC2CCCO2)cc1 (stereo unspecified) has an inhibition of 5.9%. Molecule CC1(C(=O)NNC(=O)c2cccc([N+](=O)[O-])c2)CC1(Br)Br (stereo unspecified) has an inhibition of -8.9%. With COCCCNC(=S)Nc1ccccc1C the inhibition was -13.2%. In the case of O=C1NC(=O)C2C1C(c1ccccc1)N1C3C(=O)NC(=O)C3C(c3ccccc3)N21 (stereo unspecified), the inhibition was 6.2%. For C#CC(=O)N(c1cccc(OC)c1)C(C(=O)NC1CCCC1)c1cccs1 (stereo unspecified), the inhibition was 22.1%. For CC(CN1CCOCC1)OC(=O)c1ccc(C(C)(C)C)cc1 (stereo unspecified), the inhibition was 68.1% (active). Cc1ccccc1NC(=O)c1ccc(-c2ccc(Cl)cc2Cl)o1 gave an inhibition of -41.4%. With Cc1ccccc1NC(=O)COC(=O)c1cccnc1 the inhibition was -22.1%. For COc1ccc(C(CCN(Cc2ccc(OC)c(OC)c2)C(C)=O)c2ccccc2)cc1 (stereo unspecified), the inhibition was 14.5%. With NC(=O)N1N=C2/C(=C/c3ccccc3)CCCC2C1c1ccccc1 (stereo unspecified) the inhibition was -6.2%. COc1ccc(C(CC(=O)c2ccccc2)CC(=O)c2ccccc2)cc1OC showed an inhibition of -7.4%. With COc1ccc(C2C=C(Nc3ccccc3)C(=O)N2c2ccccc2)cc1OC (stereo unspecified) the inhibition was 4.9%. With Cc1ccc(C)c(C(C)NC(=S)NCc2ccc(F)cc2)c1 (stereo unspecified) the inhibition was 52.6% (active). In the case of CC(=O)Nc1ccc(S(=O)(=O)N2CCC(C(=O)NCCC(=O)Nc3ccccc3)CC2)cc1, the inhibition was -17.6%. COc1ccc(Oc2c(C(F)(F)F)oc3cc(OCC(=O)O)ccc3c2=O)cc1 showed an inhibition of 4.6%. For N#C/C(=C(/O)COC(=O)c1ccccc1O)c1nc2ccccc2s1, the inhibition was 16.3%. With CC(=O)c1sc(Nc2nc3ccc(F)cc3s2)nc1C the inhibition was -20.9%. Cc1cc(OC(=O)c2ccccc2)n(CCC#N)n1 showed an inhibition of 6.7%. With CCOc1ccc(-c2c(=O)n(OCC)c3ccccc3[n+]2[O-])cc1 the inhibition was 3.2%. With CC(C)(C)c1ccc(-c2cn(-c3ccc(Br)cc3)c3[n+]2CCCS3)cc1 the inhibition was 57.2% (active). Clc1ccc(-n2nnc(-c3cccnc3Cl)n2)cc1Cl showed an inhibition of -3%. In the case of COc1ccc(C2NC(=S)NC(O)(C(F)(F)F)C2C(=O)c2cccs2)cc1 (stereo unspecified), the inhibition was -33.8%. Molecule C=CCNc1nc(Nc2ccc(OC)cc2)nc(OCC)n1 has an inhibition of -7.5%. In the case of COc1cc(NS(=O)(=O)c2ccc(NC(=S)NC(=O)c3sc4cc(F)ccc4c3Cl)cc2)nc(OC)n1, the inhibition was 47.7%. With Cc1ccc(C)c(NC(=O)CCN2CCCCC2)c1 the inhibition was -14.7%. Work on O=C(CNC(=O)c1ccco1)NCCCc1ccccc1 yielded an inhibition of 17.4%. In the case of O=C(CCl)N1CCN2C(=O)c3ccccc3C12c1ccc(Cl)cc1 (stereo unspecified), the inhibition was 87.1% (active). Work on CCn1ncc(NC(=O)Nc2cccc(C(F)(F)F)c2)c1C(N)=O yielded an inhibition of -12.4%. For CC(C)(C)c1ccc(N/N=C(\C#N)S(=O)(=O)C(C)(C)C)cc1, the inhibition was 41% (active). Molecule CC(=O)c1cn(CC(=O)Nc2ccccc2F)c2ccccc12 has an inhibition of 14.5%. For CCCC(=O)NCCc1nc2ccccc2n1CCC, the inhibition was -14.2%. Work on O=C(c1ccc(F)cc1)N1CCN(C2=NS(=O)(=O)c3ccccc32)CC1 yielded an inhibition of -41.6%. Work on CCn1cc([N+](=O)[O-])c(C(=O)N2N=C(c3ccc4ccccc4c3)CC2c2ccccc2O)n1 (stereo unspecified) yielded an inhibition of -40.2%. For CC(C)CCNC(=O)c1nn(Cc2ccccc2)c(=O)c2ccccc12, the inhibition was -6.4%. With CC(C)c1nc2ccccc2n1CC(O)COC1CCCCC1 (stereo unspecified) the inhibition was -23.2%. Work on CCOC(=O)N1CCN=C1SCc1ccc(Cl)c(Cl)c1 yielded an inhibition of -47.1%. With Cc1ccccc1OCc1nc2ccccc2c(=O)n1/N=C/c1cccc([N+](=O)[O-])c1 the inhibition was 80.1% (active). With COc1ccccc1CN1CC(C(=O)NCCc2ccc(Cl)cc2)CC1=O (stereo unspecified) the inhibition was -8.7%. For COc1ccc(C2NCCc3cc(OC)c(OC)cc32)cc1OC (stereo unspecified), the inhibition was -2.7%. Molecule Cc1nn(CC(=O)NCC(C)c2ccccc2)c(=O)c2cccn12 (stereo unspecified) has an inhibition of -28.8%. With COc1ccc(CN(CC(=O)NCc2ccco2)C(=O)CCC(=O)Nc2ccccn2)cc1 the inhibition was -20.6%.

Reference: PubChem BioAssay AID1578 (Sanford-Burnham Center for Chemical Genomics, 2009)
